# Assay outcomes as filed in PubChem BioAssay.
# The list is not random: actives were taken first. Their share in the collection is about 3.2%.
# HDAC3 inh – HDAC3 deacetylase inhibitors, primary screen, biochemical, fluorescence, cell-free homogeneous; Histone deacetylase 3 (Homo sapiens), O15379; recombinant HDAC3, fluorogenic peptide/trypsin coupled; inhibition, % at 8.3 µM; hit rate 0.15% among 320,000; in the data active = inhibition above about 26%, passing the limit was not always enough
# TMEM16A act – TMEM16A chloride channel activators or potentiators, primary screen, cell-based, HTS. HEK293 TMEM16A/YFP-H148Q/I152L, iodide quench fluorescence; hits give low values. B-score at 10 µM. hit rate 0.3% among 340,000. AID 623877, 2012;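 active = fluorescence-ratio B-score plate-corrected deviation score at least 3 library SD below zero, with starting fluorescence score within 5 deviations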;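 also: channel opened by trigger with iodide after compound preincubation; score built on the fluorescence ratio of max minus min over baseline; more negative score means more quench and so TMEM16A activation or potentiation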
# TMEM16A inh – TMEM16A chloride channel inhibitors, primary screen, cell-based, HTS; hit rate 1.2% among 310,000; normalized B-score (activity score, 25-100; higher = stronger inhibition) at 10 µM; HEK293 TMEM16A/YFP iodide influx fluorescence, ionomycin;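 active = ratio plate-corrected score three or more library SD toward inhibition, starting fluorescence score within five deviations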;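 also: score derived from kinetic fluorescence span divided by baseline fluorescence per well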
# CHT inh – inhibitors of human choline transporter CHT; hit rate 0.86% among 310,000; High affinity choline transporter 1 (Homo sapiens), Q9GZV3; CHT-expressing cells, membrane potential dye, choline response; hits give low values; AID 488975, 2010; B-score at 10 µM;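 active = B-score over 3 SD under the library average, and starting fluorescence ratio not unusually high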;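 also: choline stimulus applied at its EC90 after an EC20 pre-addition; B-score computed on integrated fluorescence ratio after choline addition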
# PHOSPHO1 inh – PubChem AID 1565 | recombinant PHOSPHO1, absorbance phosphatase assay | hit rate 1.1% among 290,000 | inhibition, % at 13.3 µM; in the data active = inhibition above about 60%
# Target sequence (Q8TCT1 whole entry, looked up): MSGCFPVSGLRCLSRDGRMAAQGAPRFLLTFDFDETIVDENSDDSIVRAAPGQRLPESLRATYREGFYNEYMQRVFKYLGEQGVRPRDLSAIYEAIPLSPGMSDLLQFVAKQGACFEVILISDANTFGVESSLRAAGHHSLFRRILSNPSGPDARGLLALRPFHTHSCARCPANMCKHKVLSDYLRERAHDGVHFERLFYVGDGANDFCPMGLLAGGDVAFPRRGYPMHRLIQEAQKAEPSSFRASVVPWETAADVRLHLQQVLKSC
# CHT allo act – CHT positive allosteric modulators, primary screen, cell-based, membrane potential dye, choline EC20; High affinity choline transporter 1 (Homo sapiens), Q9GZV3; CHT-expressing cells; hits give high values; LV-AA mutant CHT in HEK293 cells; B-score at 10 µM; hit rate 0.49% among 310,000;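 active = initial fluorescence not abnormally high and integrated response B-score, plate-corrected, over 3 SD above library mean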
# TMEM16A reconf – TMEM16A chloride channel inhibitors, confirmation, cell-based, re-confirmation; shares compounds with TMEM16A inh; HEK293 TMEM16A/YFP-H148Q, iodide quench fluorescence; ionomycin added to raise cell calcium; inhibition, % at 10 µM; hit rate 39% among 2,300;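 active = mean duplicate percent inhibition, scaled so buffer wells are 0 and the reference blocker 100, over three buffer SD above buffer mean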
# HEK293 Ca mobil – calcium mobilization in TMEM16A/YFP HEK293 cells, confirmation, counter-screen for TMEM16A inhibitor project | shares compounds with TMEM16A inh | Fluo4 calcium mobilization | calcium response (% of ionomycin), % at 10 µM | hit rate 2% among 2,300;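 active = duplicate-averaged calcium signal over 20% of the ionomycin maximum, relative to buffer baseline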;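 also: each well's signal is peak minus trough fluorescence divided by its pre-addition baseline; 0% = buffer wells and 100% = ionomycin wells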
# Parental YFP cnt – iodide YFP quench changes in parental YFP-HEK293, counter-screen for TMEM16A inhibitor project, cell-based; AID 652233, 2013; 2,300 tested, under 10 active; YFP ratio F(max-min)/F0 at 10 µM; shares compounds with TMEM16A inh; ionomycin;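 active = yellow fluorescent protein signal ratio exceeding the buffer control mean by over 5 SD of those controls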;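 also: ratio is mean of duplicate wells from kinetic YFP trace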
# ClC-1 rat inh – ClC-1 chloride channel inhibition, selectivity assay for TMEM16A inhibitor project, cell-based, voltage-dependent ClC-1. shares compounds with TMEM16A inh. 2,300 tested, under 10 active. CHO ClC-1-YFP, iodide influx fluorescence quench; iodide control reads 0, buffer control 100. ratio percent, % at 10 µM;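 active = duplicate-mean ratio percent above the mean of iodide-only control wells, which defines zero, plus 5 of their SD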;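 also: higher percent means stronger block of ClC-1 iodide influx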
# * marks the source's active call; other numbers are inactive results; i = inactive; / = no result given.
SMILES,HDAC3 inh,TMEM16A act,TMEM16A inh,CHT inh,PHOSPHO1 inh,CHT allo act,TMEM16A reconf,HEK293 Ca mobil,Parental YFP cnt,ClC-1 rat inh
CC(C)(C)NC(=O)NC(=O)CSc1nncs1,9,i,i,i,28,i,/,/,/,/
CCOC(=O)c1c(NC(=O)OC)sc2c1CCC2,1,i,i,i,2,i,/,/,/,/
CC(C)c1ccc(C(=O)Nc2ccc(CN3CCOCC3)cc2)cc1,1,i,100*,i,25,i,i,i,-1.1,-14
COC(=O)c1c(NC(=O)c2ccc(OC(C)C)cc2)sc2c1CC(C)(C)NC2(C)C,-1,i,100*,i,8,i,i,i,-0.9,-7
Cc1n[nH]c(=O)c2c(NC(=O)COC(=O)COc3cccc(Br)c3)oc(C)c12,2,i,i,i,/,i,/,/,/,/
c1coc(CNC2C3CC4CC(C3)CC2C4)c1 (centres undefined),1,i,i,i,4,i,/,/,/,/
CCOC(=O)N1CCN(c2ccc(C(=O)c3ccccc3)cc2F)CC1,6,i,100*,i,-4,i,23%*,i,-1.1,-9
CSCC[C@H](NC(=O)OC(C)(C)C)C(=O)N1CCC(C(=O)NCC(=O)Nc2ccc(C)cc2)CC1,3,i,i,i,/,i,i,i,-0.93,-16
CCOC(=O)c1sc(=N)n(-c2ccc(OC)cc2)c1C,9,i,i,i,30,i,/,/,/,/
c1ccc(CCNc2ncnc3scc(C4COc5ccccc5O4)c23)cc1 (centres undefined),7,i,i,i,13,i,/,/,/,/
OCCCn1c(C2CCCN2c2nc(-c3ccc(F)cc3)cs2)nc2cc(Cl)c(Cl)cc21 (centres undefined),3,i,i,i,/,i,/,/,/,/
COc1ccc(CCn2c(-c3ccc(Cl)cc3)n[nH]c2=S)cc1OC,-5,i,i,i,-63,i,/,/,/,/
CCc1cc(-c2[nH]ncc2-c2ccc3c(c2)OCO3)c(O)cc1O,0,i,100*,i,29,i,52%*,i,-1.3,-10
Cc1ccc(S(=O)(=O)CC(=O)Nc2ncc([N+](=O)[O-])s2)cc1,-3,i,25*,i,12,i,38%*,i,-0.99,-18
Cc1ccc(C)c(N2CCN(S(=O)(=O)c3ccc4c(c3)CC(C)N4C(=O)C3CC3)CC2)c1 (centres undefined),-5,i,i,i,12,i,i,i,-1.2,-15
COCCN(C(=O)CCC(=O)Nc1nccs1)C(C(=O)NC(C)(C)C)c1ccc(F)cc1 (centres undefined),2,i,100*,i,18,i,i,i,-1.1,0
CCc1ccc(NC(=S)N(Cc2ccccc2)Cc2ccccn2)cc1,3,i,25*,i,1,i,i,i,-1.2,-8
Cc1cccc(C)c1OCc1cc(C(=O)N(Cc2c(C)nn(C)c2C)C2CC2)no1,-4,i,25*,i,19,i,22%*,i,-1.2,-14
